Screens as filed in PubChem.
Most compounds without a hit are left out; they make up all but 11% or so of the library.
BAZ2B inh: blocks human BAZ2B; 4.4% of 360,000 active; Potency, µM (titrated, usually from 114 µM), usual class: inhibitors; AlphaScreen BAZ2B-H3K14Ac peptide displacement; also: nearly all actives have a fitted effect of over 60% in size
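Complex of BAZ2B and biotin-H3K14Ac (50 nM apiece) forms over 30 min at RT, then faces library compounds up to 110 uM for another 30 min; AlphaScreen beads added, 20 min dark incubation, luminescence read.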
G9a block: blocks human histone lysine methyltransferase G9a; G9a H3K9 monomethylation, AlphaScreen, 2 h; Potency, µM (highest dose often 102 µM), actives largely listed as inhibitors; 8.8% of 350,000 active; AID 504332; also: nearly all actives have a fitted effect of over 75% in size
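Quantitative HTS format: methyltransferase activity on a biotin-tagged H3K9 peptide is measured by AlphaScreen, using a rabbit anti-monomethyl-H3K9 antibody with streptavidin donor and anti-IgG acceptor beads. Final levels are 20 nM enzyme, 500 nM peptide, 20 uM SAM; 2 h RT.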
JMJD2A Tudor: inhibitors of human JMJD2A Tudor domain. O75164. AlphaScreen JMJD2A-Tudor / H3K4me3 peptide binding. Potency, µM (highest dose often 114 µM), hits mostly inhibitors. 4.4% of 390,000 active; also: nearly all actives have a fitted effect of over 50% in size
Target sequence (O75164 whole entry, looked up, the tested form may be a part): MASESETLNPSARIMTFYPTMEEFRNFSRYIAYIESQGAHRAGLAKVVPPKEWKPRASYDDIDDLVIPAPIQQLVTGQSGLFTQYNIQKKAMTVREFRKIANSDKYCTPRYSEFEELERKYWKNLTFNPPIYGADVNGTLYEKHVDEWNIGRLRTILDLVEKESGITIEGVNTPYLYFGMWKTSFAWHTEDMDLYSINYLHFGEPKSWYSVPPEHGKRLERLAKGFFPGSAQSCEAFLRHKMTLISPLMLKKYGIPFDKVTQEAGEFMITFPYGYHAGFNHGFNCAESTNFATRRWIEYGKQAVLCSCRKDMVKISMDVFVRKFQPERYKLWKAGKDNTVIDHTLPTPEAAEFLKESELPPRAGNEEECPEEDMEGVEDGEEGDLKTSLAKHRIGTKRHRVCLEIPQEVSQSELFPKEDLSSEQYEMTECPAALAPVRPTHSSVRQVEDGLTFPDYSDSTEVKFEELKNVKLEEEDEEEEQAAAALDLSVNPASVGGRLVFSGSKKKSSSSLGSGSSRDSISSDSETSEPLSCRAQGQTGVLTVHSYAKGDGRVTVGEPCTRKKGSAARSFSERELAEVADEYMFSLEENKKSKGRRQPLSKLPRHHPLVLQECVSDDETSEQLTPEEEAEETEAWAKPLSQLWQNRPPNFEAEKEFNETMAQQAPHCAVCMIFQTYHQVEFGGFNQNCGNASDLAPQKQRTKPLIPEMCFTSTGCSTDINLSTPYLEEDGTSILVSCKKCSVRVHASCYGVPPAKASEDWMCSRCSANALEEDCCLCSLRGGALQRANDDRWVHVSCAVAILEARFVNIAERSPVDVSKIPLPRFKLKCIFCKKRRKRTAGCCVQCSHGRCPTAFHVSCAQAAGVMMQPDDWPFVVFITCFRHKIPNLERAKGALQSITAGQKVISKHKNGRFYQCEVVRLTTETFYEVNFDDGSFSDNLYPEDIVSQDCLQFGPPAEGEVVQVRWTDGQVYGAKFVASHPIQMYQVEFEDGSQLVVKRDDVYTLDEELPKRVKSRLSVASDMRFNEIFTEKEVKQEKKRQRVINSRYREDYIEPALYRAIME
HP1b chromo inh: HP1-beta chromodomain-methylated histone interaction inhibition; P83916; AlphaScreen HP1-beta / biotin-H3K9me3 peptide binding; Potency, µM (doses to about 114 µM), actives largely listed as inhibitors; 0.56% of 390,000 active; also: nearly all actives have a fitted effect of over 70% in size
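Compound inhibition of the preformed complex between 50 nM HP1-beta and 50 nM biotinylated H3K9me3 peptide was read by AlphaScreen. Buffer was PBS pH 7.4 with 0.01% Tween-20. Incubations ran 30 min at room temperature, with 10 ug/mL donor/acceptor beads.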
L3MBTL1 inh: inhibitors of human L3MBTL1. Q9Y468. AlphaScreen L3MBTL1–H3K9me1 peptide binding. Potency, µM (titrated, usually from 57.1 µM), actives largely listed as inhibitors. 0.66% of 230,000 active; also: nearly all actives have a fitted effect of over 60% in size
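Displacement of a biotinylated histone H3(1-15) peptide monomethylated at Lys9 (75 nM) from L3MBTL1 (50 nM) was measured by AlphaScreen after a 30 min room-temperature compound incubation; cefsulodin titration served as intraplate control.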
A number is an active result; 0 = inactive; ? = inconclusive; - = not tested or not shown; [ ] = another dose, or the depositor's remark. Calls follow the shape of the dose curve; as a rule, active = well fitted inhibition curve with a large enough effect; inconclusive = small, poorly fitted or top-dose-only effect; inactive = no such curve, though single readings can be large or run the other way.

SMILES	BAZ2B inh	G9a block	JMJD2A Tudor	HP1b chromo inh	L3MBTL1 inh
O=C(CC(=O)Nc1ccccc1[N+](=O)[O-])Nc1ccccc1[N+](=O)[O-]	0	0	0	0	-
COc1ccc(-c2nc3cnc(N4CCN(C)CC4)nc3n(CCc3ccccc3)c2=O)cc1	-	0[0.501 µM]	-	-	-
O=C(CN1C(=O)C2CC=CCC2C1=O)Nc1ccccc1N1CCCC1 (stereo unspecified)	0	50µM	0	0	0
COC(=O)C1=C(C(=O)OC)SC(=C2C(=S)C(C)(C)N(C(=O)CC(C)C)c3ccccc32)S1	4µM	7.9µM	11µM	0	-
CCc1ccc(-n2c(C)nc3cc(C(=O)NCc4cccnc4)ccc32)cc1	0	50µM	0	0	0
C=CCSc1nc2ccsc2c(=O)n1-c1cccnc1	0	0	0[11.4 µM]	0	-
COC(=O)c1ccc2c(=O)n(CCCCCC(=O)NCCc3ccc(Cl)cc3)c(=O)[nH]c2c1	0	0	0	0	-
Cn1cccc1-c1cc(C(=O)N/N=C/c2ccc(Cl)cc2)[nH]n1	50µM	0	?	0	-
Clc1cccc(CSc2nnc([C@@H]3CCCN3)o2)c1	79µM	0[0.501 µM]	0	0	0
CC(C)Oc1ccc(OCCn2c(=S)[nH]c3c(N)ncnc32)cc1	0	2.5µM	5.6µM	?	-
COc1ccc(O)c(C(=O)CC(=O)c2ccc(F)cc2)c1	?	79µM	?	?	-
COc1cc([C@@H]2OC[C@@H]3[C@H]2CO[C@@H]3c2ccc3c(c2)OCO3)ccc1O	-	-	0	0	0
Cc1ccc(C(=O)NNC(=S)Nc2cccc3ccccc23)s1	0	35.5µM	0	0	0
CCN1/C(=C/c2ccc3cc(C)ccc3[n+]2CC)Sc2ccccc21	45µM	7.9µM	0	?	0
CCn1c(SCC(=O)O)nnc1-c1ccc2[nH]c(C)c(C)c2c1	0	14µM	0	0	0
COc1cc(/C=C/c2cc[n+](C)cc2)ccc1OCC(=O)Nc1ccccc1	0	12.6µM	0	0	-
COc1ccc2c(c1)-c1nc(/N=C/c3ccccc3O)sc1CC2	?	?	?	?	0
CC(C)(C)c1ccc(-c2nc(S(=O)(=O)c3ccccc3)c(N3CCOCC3)o2)cc1	?	?	?	0	-
COc1ccc(Nc2cc(C(=O)NCCCN(C)Cc3ccccc3)c3ccccc3n2)c(OC)c1	?	?	31.6µM	?	-
CC(C)C1Nc2ccc(C(=O)NCc3ccco3)cc2NC1=O (stereo unspecified)	0	79.4µM	0	0	-
O=C1C(=Cc2ccco2)CCC1=Cc1ccco1	-	-	3.2µM	3.5µM	-
Cc1nc2ccccc2c(=O)n1/N=C/c1ccc(O)cc1	0	0	0	0	0
c1cc2cn[nH]c2cc1NC1CCCCCC1	?	4.5µM	?	0	0
C/C(=N\Nc1ccc(S(=O)(=O)N2CCOCC2)cc1[N+](=O)[O-])C(C)C	-	?	45µM	?	0
Cc1ccc(C2(c3ccc(C)cc3)CC2C(=O)Nc2ccc([N+](=O)[O-])cc2O)cc1 (stereo unspecified)	?	25µM	?	0	0
SMILES	BAZ2B inh	G9a block	JMJD2A Tudor	HP1b chromo inh	L3MBTL1 inh
COc1cccc(CNc2ccc3[nH]c(=O)[nH]c3c2)c1OCc1ccc(F)cc1	45µM	?	40µM	?	?
CSc1cccc(-c2nnc(NC(=O)c3cccc(N4C(=O)CCC4=O)c3)o2)c1	?	0	?	0	0
C=CCN(CC=C)CCOc1ccccc1	56.2µM	12.6µM	3.55µM	0	0
COc1ccccc1CNC(=O)CSc1nc(C)cs1	0	0	0	0	0
CC(=O)N1c2c(cc(Br)cc2S(=O)(=O)N2CCN(c3ccccn3)CC2)CC1C (stereo unspecified)	0	?	0	0	-
Cc1ccccc1-c1cc(N(C)Cc2ccco2)ncn1	-	0[0.501 µM]	-	-	-
O=[N+]([O-])c1ccc(O)c(/C=N/Nc2ncnc3c2cnn3-c2ccccc2)c1	?	0	79.4µM	0	-
COc1cc(C2C(=O)N(C3CCCCCC3)CC(=O)N2CCC2=CCCCC2)ccc1OC(C)C (stereo unspecified)	0	0	0	0	-
COC(=O)NNC(=S)Nc1cc(OC)ccc1OC	?	45µM	?	0	-
O=C(CSc1ccc(-c2ccco2)nn1)c1cccc([N+](=O)[O-])c1	0	10µM	?	0	0
CN1CCc2c(sc3c2C(=O)NC(c2ccco2)N3)C1 (stereo unspecified)	-	?	0	0	0
COc1ccc(S(=O)(=O)c2cn(C)c3cc(N4CCOCC4)c(F)cc3c2=O)cc1	0	0	0	0	-
O=C(c1ccco1)N1CCN(C(=O)c2cccc3c2C(=O)N(C2CCCCC2)C3)CC1	0	45µM	0	0	0
O=C(NCCc1c[nH]c2ccccc12)c1ccc(Br)o1	-	-	0	0	0
CCOC(=O)c1c(NC(=O)CSc2cn(CCNC(=O)c3c(F)cccc3F)c3ccccc23)sc2c1CCC2	0	0	0	0	-
O=C(CSc1ccc([N+](=O)[O-])cn1)Nc1ccccc1N1CCOCC1	0	40µM	0	0	-
O=C(OCc1ccc([N+](=O)[O-])cc1)c1cc(=O)c2ccccc2o1	0	50µM	0	0	-
Cc1cccc(N2C(=O)CC(Sc3nc(C)cc(C)n3)C2=O)c1 (stereo unspecified)	?	?	0	0	-
Cc1ccc(C(=O)N2CCN(Cc3ccccc3)CC2)o1	0	0	0	0	-
O=C(c1cccc(NS(=O)(=O)c2ccc(F)cc2)c1)N1CCN(c2ccccc2)CC1	0	0	0	0	0
